Screening results: PubChem, National Center for Advancing Translational Sciences (NCATS)
A selection: hits, their analogues and other compounds. The true share with any hit is near 6.1%.
DRD3 antagonist: blocks the human D3 dopamine receptor; actives 2.5% (n = 360,000); D3R cells, DiscoveRx beta-arrestin luminescence, antagonist mode; stronger effect = lower value; P35462; AID 652054; max response, negative = inhibition, %; in the data active = max response below about -50%; also: % is scaled to controls: 0 for no effect and ±100 for the full control effect
Target sequence (P35462 whole entry, looked up): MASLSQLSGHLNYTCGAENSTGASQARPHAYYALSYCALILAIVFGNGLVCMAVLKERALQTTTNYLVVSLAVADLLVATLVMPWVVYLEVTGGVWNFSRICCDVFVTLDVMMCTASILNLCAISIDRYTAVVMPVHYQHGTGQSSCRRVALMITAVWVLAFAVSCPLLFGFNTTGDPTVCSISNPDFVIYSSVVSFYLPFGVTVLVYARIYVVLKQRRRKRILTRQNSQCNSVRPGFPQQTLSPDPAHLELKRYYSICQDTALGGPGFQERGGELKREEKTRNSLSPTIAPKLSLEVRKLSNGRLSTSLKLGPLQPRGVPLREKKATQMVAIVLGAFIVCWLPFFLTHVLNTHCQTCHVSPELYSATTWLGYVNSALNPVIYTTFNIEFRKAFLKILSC
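Cells expressing the human receptor were seeded at 1500 cells/well, incubated overnight at 37 degrees C in 5% CO2, then exposed to library compounds with dopamine controls for 90 minutes at 37 degrees C before luminescent detection.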
ERG-DNA inh: ERG Ets/DNA interaction inhibition | fluorescence polarization, His-ERG Ets domain / labelled DNA | Potency, µM (highest dose often 76.9 µM), without a hit: at the top dose FP activity, negative = inhibition, hits mostly inhibitors | actives 0.028% (n = 370,000) | AID 624246; active = well fitted inhibition curve with a large enough effect in the polarisation, with a control signal flat; the % refers to the polarisation;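 also: polarization taken with two DNA probes labelled with fluorescein and Texas red; potency is read from the fitted curve at half-maximal effect; % of control where 0% means no effect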
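His-tagged ERG Ets domain (1 uM in the protein solution; 300mM KCl, 50mM Tris-HCl, 1mM EDTA, 1mM DTT, pH 7.5) received compound, then a probe mix of 5 nM fluorescein-DNA and 100nM Texas-615-DNA. Fluorescence polarization was read for both dyes.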
D1 ag: human D1 receptor agonism. AID 504660. HEK293 T-REx D1 cells, calcium flux, agonist mode. actives 1% (n = 360,000). activation, % at 2 µM. P21728; in the data active = activation above about 30%; also: 0% is about no effect
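Tetracycline-induced HEK293 TREx D1 cells, force-coupled to calcium signalling, were dye-loaded with a no-wash calcium kit. Compound was pin-added after a 10 s baseline. Fluorescence was read kinetically at 1 cycle/s for 180 s, with calcium rises flagged as agonism.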
D1 antag: human D1 dopamine receptor antagonism; P21728; HEK293 TREx D1 cells, calcium flux, dopamine EC80; stronger effect = lower value; activity change, negative = inhibition, % at 10 µM; actives 3.2% (n = 360,000); AID 504652; in the data active = activity change below about -30%; also: % is scaled to controls: 0 for no effect and ±100 for the full control effect
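Cells carrying a force-coupled, tetracycline-inducible human D1 receptor report calcium flux. Each well gets a 10 s baseline, compound with 180 s monitoring, then an EC80 dopamine stimulus with a second 180 s kinetic read.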
D1 potentiator: human D1 dopamine receptor positive modulation; HEK293 TREx D1 cells, calcium flux, dopamine EC20 potentiation; potentiation, % at 10 µM; actives 0.036% (n = 360,000); in the data active = potentiation above about 30%; also: 0% is about no effect
DRD3 agonist: agonists of human D3 dopamine receptor. D3R DiscoveRx beta-arrestin cells, luminescence, 90 min. AID 652048. max activation, %. P35462. actives 0.58% (n = 410,000); in the data active = max activation above about 30%; also: 0% is about no effect
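Cells at 1500/well, incubated overnight, then treated with pinned compounds (dopamine as control) for 90 min at 37 degrees C. DiscoveRx reagent added for 30 - 60 minutes at room temperature; luminescence read.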
* marks the source's active call; other numbers are inactive results.

How did Cc1ccc(CSc2oc(-c3ccco3)nc2S(=O)(=O)c2ccc(Cl)cc2)cc1 do in these assays?
ERG-DNA inh: -4.0%; D1 ag: 12.0; D1 antag: -14.8; D1 potentiator: 1.0; DRD3 agonist: -1.9

Results for Cc1ccc(S(=O)(=O)c2c(Nc3cc(F)ccc3F)sc(C(=O)c3ccc(F)cc3)c2N)cc1 ?
ERG-DNA inh: 1.5%; D1 ag: 57.4*; D1 antag: -69.0*; D1 potentiator: 3.8; DRD3 agonist: 3.0

Results for O=C(COc1nncc2ccccc12)Nc1ccc(F)c(F)c1 ?
DRD3 antagonist: -18.9; ERG-DNA inh: 3.2%; D1 ag: 1.1; D1 antag: 6.5; D1 potentiator: -1.2; DRD3 agonist: -39.0

How did COc1cccc(NC(=O)CN(C)C(=O)CCSc2ccc(C)cc2)c1 do in these assays?
DRD3 antagonist: inconclusive; ERG-DNA inh: -4.5%; D1 ag: 1.5; D1 antag: -6.4; D1 potentiator: -3.8; DRD3 agonist: -18.4

Results for O=S(=O)(Nc1ccc(Cc2ccncc2)cc1)c1ccc(Br)cc1 ?
DRD3 antagonist: 28.3; ERG-DNA inh: 2.9%; D1 ag: 11.5; D1 antag: -73.4*; D1 potentiator: -7.0; DRD3 agonist: -8.1

What do the screens show for `CC(=O)NC(c1ccc(Cl)cc1)c1ccc2cccnc2c1O` (stereo unspecified)?
DRD3 antagonist: 37.2; ERG-DNA inh: 1.3%; DRD3 agonist: 0.8

What do the screens show for `Cc1cccc(NC(=O)CN2CCN(C(=O)C3CCC3)CC2)c1C`?
DRD3 antagonist: -0.3; ERG-DNA inh: -1.8%; D1 ag: 1.7; D1 antag: 0.0; D1 potentiator: 15.2; DRD3 agonist: -7.1

What do the screens show for `COc1ccc(/C=C2\C(=O)NC(=S)N2C(=O)c2ccc(F)cc2)cc1`?
DRD3 antagonist: 9.8; ERG-DNA inh: 54.1%; D1 ag: 111.8*; D1 antag: 10.5; D1 potentiator: -6.2; DRD3 agonist: -0.7

What do the screens show for `CCS(=O)(=O)C1=NSC2=NC(=O)/C(=C\c3ccc(OC(=O)c4ccco4)c(OC)c3)C(=N)N21`?
DRD3 antagonist: -11.7; ERG-DNA inh: 16.4%; D1 ag: 4.5; D1 antag: -2.6; D1 potentiator: 4.1; DRD3 agonist: -10.9

What do the screens show for `C=CCN(CC=C)c1ncnc2[nH]ncc12`?
DRD3 antagonist: 4.1; ERG-DNA inh: 16.4%; DRD3 agonist: 3.3

What do the screens show for `Cc1ccc(Cn2c(CCNc3nc(-c4ccc(C)cc4)cs3)nc3cc(C(=O)NCCCO)ccc32)cc1`?
DRD3 antagonist: 6.2; ERG-DNA inh: 1.7%; DRD3 agonist: 31.5*

What do the screens show for `C=CCn1c(=O)/c(=C/c2cc(OC)c(OC)c(OC)c2)s/c1=C(/C#N)c1nc2ccccc2n1C`?
DRD3 antagonist: -50.9*; ERG-DNA inh: -16.8%; D1 ag: 17.7; D1 antag: -23.3; D1 potentiator: 4.7; DRD3 agonist: 6.9

What do the screens show for `Cc1cc(C)n(-c2nc3ccccc3nc2Nc2cccc(C(=O)NCCc3ccccc3)c2)n1`?
ERG-DNA inh: 2.3%; D1 ag: 1.3; D1 antag: -2.7; D1 potentiator: 1.1; DRD3 agonist: -6.1

How did O=C1C=CC(=O)N1c1ccc(O)cc1 do in these assays?
DRD3 antagonist: -15.7; ERG-DNA inh: -6.5%; D1 ag: 2.7; D1 antag: 7.8; D1 potentiator: 0.5; DRD3 agonist: -4.9

Results for CCOC(=O)c1[nH]c(C)c(/C=N/O)c1C ?
DRD3 antagonist: 42.6; ERG-DNA inh: -7.9%; D1 ag: 1.1; D1 antag: -56.4*; D1 potentiator: -12.5; DRD3 agonist: 0.2

What do the screens show for `Cc1ccc(S(=O)(=O)N2CCOCC2)cc1NC(=O)COC(=O)c1cc(=O)[nH]c2ccccc12`?
DRD3 antagonist: -1.8; ERG-DNA inh: -4.9%; D1 ag: 25.2; D1 antag: -41.3*; D1 potentiator: -4.0; DRD3 agonist: -2.1
